Rows were chosen to be rich in hits. Some 14% of all compounds tested hit in one or more screens of this group.
USP8 inh: inhibitors of human USP8 deubiquitinase; P40818; purified USP8, Ub-rhodamine cleavage fluorescence, 30 min; inhibition, % at 20 µM; 47,000 compounds, 4.2% hits; AID 1645853
USP17 block: blocks human USP17 ubiquitin-rhodamine cleavage. purified USP17, Ub-rhodamine cleavage fluorescence, 3 h. 47,000 compounds, 6.5% hits. inhibition, % at 50 µM. AID 1645855. A8MUK1
USP30 inh: blocks human USP30 ubiquitin-rhodamine cleavage | Q70CQ3 | purified USP30, Ub-rhodamine cleavage fluorescence | inhibition, % at 25 µM | 47,000 compounds, 5.3% hits
USP10 block: blocks human USP10 ubiquitin-rhodamine cleavage; Q14694; purified USP10, Ub-rhodamine fluorescence, 60 min; inhibition, % at 20 µM; 47,000 compounds, 1.1% hits; AID 1645856
Target sequence (Q14694 whole entry, looked up): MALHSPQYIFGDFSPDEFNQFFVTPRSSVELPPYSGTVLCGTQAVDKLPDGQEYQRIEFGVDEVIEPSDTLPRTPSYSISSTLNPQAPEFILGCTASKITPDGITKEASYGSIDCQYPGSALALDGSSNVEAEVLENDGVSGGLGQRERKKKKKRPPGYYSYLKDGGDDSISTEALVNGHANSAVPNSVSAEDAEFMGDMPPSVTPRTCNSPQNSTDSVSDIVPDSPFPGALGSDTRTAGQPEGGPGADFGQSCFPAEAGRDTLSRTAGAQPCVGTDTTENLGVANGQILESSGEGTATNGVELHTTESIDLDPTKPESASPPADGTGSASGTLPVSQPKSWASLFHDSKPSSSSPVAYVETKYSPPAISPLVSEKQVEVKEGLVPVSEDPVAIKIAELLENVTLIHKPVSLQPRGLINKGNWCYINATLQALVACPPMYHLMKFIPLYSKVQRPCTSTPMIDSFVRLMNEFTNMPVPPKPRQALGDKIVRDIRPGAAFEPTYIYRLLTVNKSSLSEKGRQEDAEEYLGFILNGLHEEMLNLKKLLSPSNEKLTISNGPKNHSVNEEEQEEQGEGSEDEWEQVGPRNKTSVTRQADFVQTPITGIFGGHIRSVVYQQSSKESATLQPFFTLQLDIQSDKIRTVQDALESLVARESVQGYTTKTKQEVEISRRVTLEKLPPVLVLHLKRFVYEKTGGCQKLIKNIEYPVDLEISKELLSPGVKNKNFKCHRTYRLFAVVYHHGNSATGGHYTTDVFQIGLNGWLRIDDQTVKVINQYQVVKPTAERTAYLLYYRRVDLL
USP28 inh: blocks human USP28 ubiquitin-rhodamine cleavage. Q96RU2. purified USP28, Ub-rhodamine cleavage fluorescence, 30 min. inhibition, % at 25 µM. 47,000 compounds, 3% hits
Active calls of the source: *; . = no result given. No stated cut-off is given here; in the data, active means inhibition above about 30%; inactive means the rest.

SMILES	USP8 inh	USP17 block	USP30 inh	USP10 block	USP28 inh
CCOc1ccc(CC(=O)N(C)c2nc3c(s2)CCc2occc2-3)cc1	-66	-7	-5	3	5
Cc1noc(C2CN(C(=O)NC3CCCCC3)C2)n1	-13	14	28	3	18
O=c1oc2c3c(c(Cl)cc2c2c1CCCC2)OCN(CCc1ccc(F)cc1)C3	41*	43*	4	-3	6
O=C(COc1ccc(Cl)cc1Cl)N1CCC(Cc2ccccc2)CC1	-32	2	8	13	17
O=C(Cc1ccccc1)Nc1nc(-c2ccccc2)ns1	0	3	37*	3	21
CC(C)C(=O)N1CCc2cc(-c3csc(NC(=O)CN4CCCCC4)n3)ccc21	-61	-13	-57	-10	-14
COc1ccc(-n2nc(C)c3c2NC(=O)CC3C(=O)c2ccc3c(c2)OCCO3)cc1 (centres undefined)	8	10	22	-2	12
CCc1[nH]c(=O)cc2cc(OC)c(OC)cc12	91*	94*	82*	79*	97*
Cc1ccn2cc(CCNS(=O)(=O)c3cc([N+](=O)[O-])ccc3C)nc2c1	-82	.	21	-2	3
CCOc1ccc(NC(=O)CCn2c(-c3ccc(OC)cc3)cc(C(C)=O)c2C)cc1	19	70*	80*	4	20
CCc1c(C)nc(SCC(=O)Nc2ccc(F)cc2F)[nH]c1=O	-7	0	0	-1	0
Cc1cccc(NC(=O)Cn2c(=O)n(Cc3ccc(F)cc3)c(=O)c3sccc32)c1	4	69*	35*	18	15
Cn1cc(-c2cnc(-c3ccccc3)nc2)cc1C(=O)NCCc1cccnc1	-1	-25	-9	-1	-11
CC(C)CCNC(=O)CCc1nnc2ccc(N3CCCCC3)nn12	1	8	10	0	1
CNC(=O)c1ccccc1NC(=O)c1c(O)c2cccc3c2n(c1=O)CC3	-118	-23	-37	-1	-18
Cc1nc(-c2cccnc2)nc2c1CC(=O)N2C1CCCC1	37*	12	4	-1	6
Cc1cccc(NC(=O)Cn2c(-c3nc(C)no3)cccc2=O)c1	7	-1	7	-1	9
CCN1C[C@H]2C3(CCN(C(=O)Nc4ccccc4)CC3)CC[C@@]2(C(=O)NC)C1	-195	-8	15	0	0
O=C(NCc1ccco1)c1ccc(Cn2c(=O)c3sccc3n(Cc3cc(=O)n4ccccc4n3)c2=O)cc1	68*	70*	40*	13	50*
CN(C)C(Cc1ccccc1)C(=O)c1ccc2c(c1)NC(=O)CO2 (centres undefined)	-1	-1	-1	4	6
Cc1cc2nc(SCC(=O)c3ccc(O)cc3)[nH]c2cc1C	28	49*	27	12	10
O=C(NCC1CC1)c1ccc2nnc(C3CCN(Cc4ccccc4)C3)n2c1 (centres undefined)	-14	5	3	-1	9
O=C(c1cc(-c2ccccc2)nn1-c1ccccc1)N1CCN(C(=O)C2CCCO2)CC1 (centres undefined)	10	9	37*	-2	14
C[C@H]1C(=O)c2c(O)cc(O)cc2O[C@@H]1c1ccc(O)cc1	3	17	20	5	7
COc1ccc2nc(-c3ccc(NC(=O)c4cccc(OC)c4OC)cc3)cn2n1	4	81*	-28	10	-3
SMILES	USP8 inh	USP17 block	USP30 inh	USP10 block	USP28 inh
Cc1cccc(NC(=O)CSc2ccc(-n3cnc(-c4ccccc4)c3)nn2)c1	-2	20	61*	4	13
COc1cnc(CSc2ccc(F)cc2)cc1OCC(=O)Nc1ccccc1F	13	41*	43*	17	7
NC(=O)c1ccccc1OCc1csc(-c2ccc(Cl)cc2)n1	-6	-27	-104	-9	-36
COc1ccc(NC(=O)COc2cccc3c2CCNC3=O)cc1OC	0	19	9	1	9
Cc1cccc(C(=O)NC(Cc2ccccc2)c2nc3ccccc3[nH]2)c1 (centres undefined)	0	22	13	5	-1
Cc1cc2c3c([nH]c2cc1S(=O)(=O)N1CCCCC1C)CCCC3=O (centres undefined)	11	37*	-52	5	4
CC(CCc1ccccc1)NC(=O)Cn1c(=O)c2cccn2c2ccccc21 (centres undefined)	-5	82*	19	15	15
CCOc1ccc(-c2nc(Cn3nnc(C(=O)Nc4ccccc4C)c3C)c(C)o2)cc1	19	.	43*	6	17
Cc1noc(C)c1-c1ccc(S(=O)(=O)Nc2ccccc2)cc1	29	8	30*	3	12
CC(=O)N1CCN(S(=O)(=O)c2ccccc2)CC2(CNC(=O)C2)C1 (centres undefined)	-29	.	18	3	3
Cc1ccc(S(=O)(=O)Nc2nc(-c3ccc4c(c3)NC(=O)C(C)O4)c(C)s2)cc1 (centres undefined)	50*	.	26	41*	22
COc1ccc(CCNC(=O)c2cnc3sc4c(n3c2=O)CCCC4)cc1OC	-80	-20	0	0	40*
COc1ccc(CCNC(=O)c2cc(S(=O)(=O)N(C)Cc3ccccc3)ccc2Cl)cc1	-18	-17	-80	-3	-36
COc1ccc2c(c1)CCc1c-2n[nH]c1C(=O)N1CCC(C(N)=O)CC1	-24	24	30*	1	9
COc1ccc(NC(=O)N2CCC3(CC2)Nc2ccccc2-n2cccc23)c(OC)c1	15	4	3	-4	11
Cn1ccc2c(cc(C(=O)NC3CCN(Cc4ccccc4)CC3)n2C)c1=O	-7	-31	-35	-5	32*
O=C(NCc1cn2ccccc2n1)C1CC(=O)N(c2cccc3ccccc23)C1 (centres undefined)	-56	-22	-50	-5	-11
COc1noc(C2CCN(S(=O)(=O)c3ccc(C)cc3)CC2)c1C	-1	3	11	3	1
COc1ccc2[nH]c3c(=O)n(Cc4cccnc4)cnc3c2c1	-1	45*	24	1	9
O=C(Cn1c(=O)n(Cc2ccccc2)c(=O)c2ncccc21)NCc1ccccc1Cl	50*	86*	-28	51*	-1
O=C(C1CCN(S(=O)(=O)c2cc(F)ccc2F)CC1)N1CCc2sccc2C1	74*	33*	-1	-4	7
O=C(CSc1nc2scc(-c3ccco3)c2c(=O)n1-c1ccccc1)Nc1nsc(-c2ccccc2)n1	-20	16	-187	-5	37*
Cn1c(=O)n([C@@H](Cc2ccccc2)C(=O)N[C@@H](C(=O)O)c2ccc(O)cc2)c(=O)c2ccccc21	75*	24	10	11	6
